Compound activity deposited in PubChem by National Center for Advancing Translational Sciences (NCATS).
D3 antag – D3 dopamine receptor (human) antagonism. AID 652054. actives 2.5% (n = 360,000). P35462. D3R cells, DiscoveRx beta-arrestin luminescence, antagonist mode; stronger effect = lower value. max response, negative = inhibition, %; in the data active = max response below about -50%; inconclusive = no clear call, values can overlap the other calls; also: % is scaled to controls: 0 for no effect and ±100 for the full control effect
Target sequence (P35462 whole entry, looked up): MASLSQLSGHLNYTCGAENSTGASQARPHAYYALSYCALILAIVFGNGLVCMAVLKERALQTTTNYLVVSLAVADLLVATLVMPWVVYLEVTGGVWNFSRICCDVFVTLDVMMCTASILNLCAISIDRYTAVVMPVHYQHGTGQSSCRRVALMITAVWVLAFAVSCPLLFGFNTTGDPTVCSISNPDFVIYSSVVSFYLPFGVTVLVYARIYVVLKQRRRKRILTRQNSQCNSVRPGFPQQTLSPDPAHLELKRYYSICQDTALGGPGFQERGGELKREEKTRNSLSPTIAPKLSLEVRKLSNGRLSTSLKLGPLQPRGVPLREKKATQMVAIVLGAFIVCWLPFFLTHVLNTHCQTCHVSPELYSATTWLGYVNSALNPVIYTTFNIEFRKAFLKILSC
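Cells plated overnight at 1500 cells/well, then exposed to library compounds with dopamine controls for 90 minutes at 37 degrees C. DiscoveRx reagent added for 30–60 minutes at room temperature; luminescence read, quantitative HTS format.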
a7 integrin act – activates integrin-mediated alleviation for muscular dystrophy; alpha7betagal myoblasts, beta-gal FDG fluorescence, 48 h; Potency, µM (titrated, usually from 38.3 µM), for inactives: top-dose activation, most hits filed as activators; actives 0.064% (n = 350,000); AID 624291;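 also: potency is read from the fitted curve at half-maximal effect; 100% = response of the positive control SU9516; nearly all actives have a fitted effect of over 60% in size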
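Alpha7betagal+/- myoblasts (passage 13) were plated 16-24 hr, then exposed to compounds (1:260 dilution of DMSO stock) for 48 hours at 37C. After MPER lysis, β-galactosidase reporter activity was read as FDG fluorescence (ex 480/em 540) after 30 minutes.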
S2 tox – cell viability loss in ATXN counter-screen | S2 cells (HEK-293 line with an ATXN2-luciferase reporter) viability, CellTiter-Fluor protease fluorescence, 24 h | Potency, µM (doses to about 56.7 µM), actives largely listed as cytotoxic | actives 0.49% (n = 400,000); also: potency is read from the fitted curve at half-maximal effect; nearly all actives have a fitted effect of over 40% in size
D3 ag – agonists of human D3 dopamine receptor. P35462. max activation, %. D3R DiscoveRx beta-arrestin cells, luminescence, 90 min. actives 0.58% (n = 410,000); in the data active = max activation above about 30%; also: 0% is about no effect
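Agonist-mode cell screen: cells plated at 1500/well and incubated overnight at 37 °C, then exposed to library compounds for 90 min at 37 °C. Detection reagent was added for 30–60 min at room temperature, and luminescence was read.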
ATXN2 expr inh – inhibitors of ATXN2 expression | HEK-293 ATXN2-luciferase reporter, luminescence, 24 h | Potency, µM (top dose mostly 57 µM), without a hit: top-dose activity change, negative = inhibition, most hits filed as inhibitors | actives 0.72% (n = 360,000) | AID 1745845; also: potency is read from the fitted curve at half-maximal effect; % is scaled to controls: 0 for no effect and ±100 for the full control effect; nearly all actives have a fitted effect of over 55% in size
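ATXN2-luciferase reporter cells (luciferase flanked by upstream and downstream ATXN2 gene portions) were treated 24 h at 37 °C with compounds at up to 57 uM. SteadyGlo luminescence gave expression; GF-AFC fluorescence gave viability.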
IL-1B inflam inh – blocks inflammasome-driven IL-1 beta release; THP-1 LPS/ATP IL-1B secretion, AlphaLISA, 16 h; stronger effect = lower value; activity change, % at 57.5 µM; actives 4.7% (n = 360,000); AID 743279; in the data active = activity change below about -50%; inconclusive = mostly about -30% to -49%; also: % is scaled to controls: 0 for no effect and ±100 for the full control effect
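Secreted IL-1B measured by AlphaLISA bead assay after 16 h compound exposure of THP-1 cells; compounds (final up to 57.5 uM) added 1 h before LPS (250 ng/mL) and ATP (1.25 mM) stimulation; lower signal means less secretion.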
* = called active by the depositor; i = inactive; ? = inconclusive; . = not tested or not shown; [ ] = another dose, or the depositor's remark. Rows were chosen to be rich in hits. Some 7% of all compounds tested hit in one or more screens of this group. Unless noted, calls follow the shape of the dose curve; as a rule, active = well fitted curve in the direction sought with a large enough effect; inconclusive = small, poorly fitted or top-dose-only effect, or another doubt; inactive = no such curve, though single readings can be large; an effect the other way counts as inactive or inconclusive.

SMILES	D3 antag	a7 integrin act	S2 tox	D3 ag	ATXN2 expr inh	IL-1B inflam inh
COc1cc(CNCCc2ccc(S(N)(=O)=O)cc2)ccc1OCC(=O)NC1CCCCC1	-25.2	9.3%	?	-42.4	-5.0%	-1.3
CCOC(=O)C1=NNC2(c3ccccc3)C(=O)N(c3cccc(Br)c3)C(=O)C12 (centres undefined)	?	12.1%	i	3.4	2.5%	26.4
O=C(Nc1ccc(S(=O)(=O)N2CCOCC2)cc1)c1ccc(Cl)c([N+](=O)[O-])c1	-22.7	-58.9%	i	-6.9	-19.2%	-96.1*
COc1ccccc1CCC(=O)Oc1ccc(C#N)cc1OC	-6.9	31.9%	i	-0.7	-4.0%	3.1
Cc1ccc(C(C)C)c(OCCN(C)C)c1	-75.3*	9.4%	i	-7.2	14.0%	-13.9
CN1C(=O)C(C)(C)c2cc(S(=O)(=O)NCC(=O)NCc3ccccc3)ccc21	-16.5	-0.4%	i	-7.6	-18.8%	-24.0
N#Cc1ccsc1NC(=O)COC(=O)c1ccc2ccccc2c1	14.7	11.2%	i	0.2	45.7%	6.4
Cc1ccc(CNC(=O)c2ccc3c(=O)n4c(-c5ccc(C)cc5)csc4nc3c2)cc1	-18.3	10.8%	i	-10.6	-1.1%	18.4
Cc1cccc(NC(=O)NCCCCc2ccccc2)c1	2.0	12.9%	i	1.5	0.4%	-17.8
COc1ccc(OC/C(O)=C(\C#N)c2nc3ccccc3[nH]2)cc1	-10.2	24.6%	i	-3.3	-31.1%	25.4
C#CCSc1nncn1C(=O)/C=C/c1ccccc1	-10.1	-12.6%	i	3.1	3.6%	-80.7*
Cc1[nH]c2ccccc2c1C1=NNC(=Nc2ccc(F)cc2)SC1	-7.9	-56.5%	i	10.8	?	-66.2*
O=C(C1=NNCC1c1ccc(Cl)cc1)C1CO1 (centres undefined)	-7.5	-32.7%	?	-8.2	-34.1%	-67.5*
N#Cc1cccc(NC(=O)Cn2c3[n+](c4ccc(C(F)(F)F)cc42)CCCCC3)c1	-73.8*	-32.3%	i	-52.3	-1.8%	-0.3
CC(C)(C)C(=O)c1sc(Nc2ccccc2)nc1N	-18.4	12.1%	i	-7.7	77.0%	-70.7*
CCC(CC)C1C(C#N)=C(N)Oc2n[nH]c(C)c21 (centres undefined)	19.1	0.0%	i	-7.0	-19.1%	-87.9*
CC1CN(C(=O)COC(=O)c2ccc(N)c([N+](=O)[O-])c2)CC(C)O1 (centres undefined)	2.6	24.7%	?	-18.3	6.8%	19.2
Cc1ccc(-n2ncc3c(N4CCN(Cc5ccccc5)CC4)ncnc32)cc1C	.	.	?	32.9*	-9.6%	.
Cc1cc(C)nc(SCc2ccc(C(=O)N/N=C3\CC(C)CC(C)(C)C3)cc2)n1 (centres undefined)	-3.3	-0.5%	i	1.4	-0.4%	-10.9
Cc1ccc(CN2CCSc3ccc(C(=O)NCCCN4CCOCC4)cc32)cc1	15.0	11.4%	?	-2.2	?	-51.0*
Cc1cc2c(n1-c1ccc(Br)cc1)CC(C)(C)CC2=O	-18.1	15.1%	i	-1.6	-10.4%	-2.3
CCN(CC)c1cc(Cl)nc(N)n1	3.4	-7.2%	i	0.2	.	-10.4
CCCC(=O)Nc1nc2ccc(NC(=O)c3ccc(Br)o3)cc2s1	12.8	15.0%	i	-9.7	0.2%	-60.9*
COC/C=C/C1=CC2=CC(=O)C(C)(OC(=O)c3cnc4ccccc4n3)C(=O)C2=CN1Cc1ccccc1 (centres undefined)	-64.7*	19.3%	.	-15.8	?	0.0
CCN(CC)c1nc2ccccc2nc1C(=O)Nc1ccc(C(C)=O)cc1	.	.	?	1.3	-16.7%	.
SMILES	D3 antag	a7 integrin act	S2 tox	D3 ag	ATXN2 expr inh	IL-1B inflam inh
Cc1ccc(NC(=O)C2SC(=Nc3ccccc3)C(C(=O)Nc3ccc(Cl)cc3)=C2N)cc1 (centres undefined)	4.3	0.9%	i	-1.7	26.4%	-15.6
Cc1cccc(NC(=S)NC(C)CCc2ccccc2)c1 (centres undefined)	15.4	-11.8%	i	-2.6	-8.6%	-95.7*
Cc1cccc(C)c1N(CC(O)Cn1c2ccccc2c2ccccc21)S(C)(=O)=O (centres undefined)	23.2	-45.9%	?	7.6	?	-22.1
CCN1/C(=C/c2ccc3cccc(C)c3[n+]2CC)Sc2ccccc21	-18.3	-63.0%	?	-35.4	?	-103.3*
NC(=S)N/N=C\c1ccccc1OCc1ccccc1	-53.8*	8.4%	i	-5.0	-14.4%	-4.6
CCCc1cc(=O)oc2cc(OCC(=O)NCCCN3CCOCC3)c(Cl)cc12	-19.4	-20.7%	i	-13.1	.	-9.3
O=C1[C@@H]2Cc3c([nH]c4ccccc34)CN2C(=O)CN1CCCCCO	-8.9	-14.6%	i	-8.9	-6.8%	13.4
O=C(NCc1cccnc1)c1cc(Sc2cccc(Cl)c2)nc2ccccc12	5.9	-32.3%	i	3.5	-18.7%	-80.8*
COc1ccc(OC)c(NC(=O)Nc2nc(CN)cs2)c1	5.7	.	i	-0.7	-7.0%	-7.7
O=C(c1ccccc1NS(=O)(=O)c1ccccc1[N+](=O)[O-])N1CCOCC1	-21.5	14.5%	i	-3.4	1.3%	4.2
O=C(CN1C(=O)COc2ccccc21)NCCC1=CCCCC1	8.7	4.0%	i	4.7	1.1%	-2.2
CN(C(=O)c1ccc2c(c1)CCO2)C(C)(C)C	-5.6	13.0%	i	-3.3	10.1%	4.1
Cc1c(CCC(=O)N2CCC(C(=O)O)CC2)c(=O)oc2cc3oc4c(c3cc12)CCCC4	95.6	-2.2%	i	41.9*	-35.7%	-11.2
c1coc(CSSCc2ccco2)c1	0.0	-63.4%	i	-7.7	-10.8%	27.5
CCSc1cnn(-c2ccccc2)c(=O)c1Cl	-5.6	-55.6%	?	5.6	11.7%	-93.9*
CC(=O)N1CCN(c2ccc(NC(=O)c3ccco3)cc2Cl)CC1	-7.8	3.8%	i	0.8	16.6%	-3.6
Cc1ccc(C(=O)NCCN2C3=NC[C@H](C)N3C[C@H]2Cc2ccc(O)cc2)cc1Br	-58.3*	-20.7%	i	-62.1	?	-19.8
O=C(Nc1ccc(Cl)cc1)C1Cc2c(-c3ccccc3Oc3ccccc3)ccnc2O1 (centres undefined)	34.2	.	i	2.7	?	-53.4*
CCOc1cc(C2C(C(=O)c3ccc(C)o3)=C(O)C(=O)N2CCc2ccccc2)ccc1O (centres undefined)	-56.3*	8.6%	i	0.0	-7.2%	4.4
CN(C)/C=C/C(=O)/C=C/c1ccc(Cl)cc1	-13.2	-28.3%	?	6.6	-8.8%	-100.2*
